# According to the supplement of paper PMC4683952:
# Structures can show the parent of a compound that is named as a salt. Screen size: about 1,200 compounds; about 50 (4%) showed activity. The sample as a whole holds a higher share of actives than the screen did. Values without a mark were called inactive. Rule as the data show it: all actives reach 1.3 or more but so do some inactives.
# Test system: Lgr5 (MarsCy1-Lgr5-EGFP, U2OS)
# Test: cell-surface Lgr5 expression (SCi1 fluorescence, background-subtracted) relative to WT DMSO (fold of DMSO control); higher = more Lgr5 at the plasma membrane, active = hit call of the paper
# Settings: U2OS MarsCy1-Lgr5-EGFP stable; treatment time: overnight; 16 µM; library: Johns Hopkins Clinical Compound Library
row,Structure (SMILES),cell-surface Lgr5 expression
1,COc1cc(C2c3cc4c(cc3C(O)C(CO)C2C(=O)O)OCO4)cc(OC)c1OC.COc1cc(C2c3cc4c(cc3C(O)C(CO)C2C(=O)O)OCO4)cc(OC)c1OC.COc1cc(C2c3cc4c(cc3C(O)C3COC(=O)C23)OCO4)cc(OC)c1OC.COc1cc(C2c3cc4c(cc3C(O)C3COC(=O)C23)OCO4)cc(OC)c1OC (stereo unspecified) [Podophyllum resin],1.55 (active)
2,CC(N)C(O)c1ccccc1 (stereo unspecified) [Norephedrine Hydrochloride (Phenylpropanolamine)],1.19
3,C=C[C@H]1CN2CC[C@H]1C[C@@H]2[C@@H](O)c1ccnc2ccccc12 [Cinchonine sulfate],1.25
4,CCN(CC)C(=O)N[C@H]1C=C2c3cccc4[nH]cc(c34)C[C@H]2N(C)C1 [Lisuride],1.1
5,[S]=[Sb][S][Sb]=[S] [Antimony (III) sulfide],1.26
6,NC(=O)CN1CC(O)CC1=O (stereo unspecified) [Oxiracetam],1.36 (active)
7,COc1ccc(O)c(C(C)(C)C)c1.COc1ccc(O)cc1C(C)(C)C [Butylated hydroxyanisole],1.15
8,C=CCN1C[C@H](C(=O)N(CCCN(C)C)C(=O)NCC)C[C@@H]2c3cccc4[nH]cc(c34)C[C@H]21 [Cabergoline],0.958
9,ClC1=C(Cl)C2(Cl)C(CBr)CC1(Cl)C2(Cl)Cl (stereo unspecified) [Bromocyclen],1.24
10,C[C@]12Cc3c[nH]nc3C[C@@H]1CC[C@@H]1[C@@H]2CC[C@@]2(C)[C@H]1CC[C@]2(C)O [Stanozolol],1.03
11,"C[C@]12CCC(=O)C(O)=C1CC[C@@H]1[C@@H]2CC[C@]2(C)C(=O)CC[C@@H]12 [Formestane (4-Androsten-4-ol-3,17-dione)]",1.18
12,C=C1C[C@@H]2[C@H](CC[C@]3(C)C(=O)CC[C@@H]23)[C@@]2(C)C=CC(=O)C=C12 [Exemestane],1.48
13,"C[C@]12CC[C@H](O)CC1=CC[C@@H]1[C@@H]2CC[C@]2(C)C(=O)CC[C@@H]12 [Prasterone (DHEA, dehydroepiandrosterone)]",1.33 (active)
14,C[C@]12CC[C@H](O)CC1=CC[C@@H]1[C@@H]2CC[C@]2(C)C(=O)CC[C@@H]12 [Prasterone (dehydroisoandrosterone)],1.09
15,C=CCN=C=S [Allyl isothiocyanate],0.99
16,N[C@@H](Cc1ccc(N(CCCl)CCCl)cc1)C(=O)O [Melphalan],1.14
17,CC(C)(C)NCC(O)c1ccccc1Cl (stereo unspecified) [Tulobuterol],1.42 (active)
18,CN(C)C(=O)Oc1cc(OC(=O)N(C)C)cc(C(O)CNC(C)(C)C)c1 (stereo unspecified) [Bambuterol],1.21
19,C1CN1c1nc(N2CC2)nc(N2CC2)n1 [Triethylenemelamine],1.39
20,[O-][n+]1ccccc1[S-].[O-][n+]1ccccc1[S-].[Zn+2] [Pyrithione zinc (1-Hydroxypyridine-2-Thione Zinc Salt)],0.923
21,CN1C[C@H](C(=O)N[C@]2(C)O[C@@]3(O)[C@@H]4CCCN4C(=O)[C@H](Cc4ccccc4)N3C2=O)C[C@@H]2c3cccc4[nH]cc(c34)C[C@H]21 [Dihydroergotamine methanesulfonate],0.612
